Cardio protect – myocardial damage modulation in H9c2 cells | protection from H2O2 cell death, % at 20 µM | AID 588492 | actives 0.63% (n = 360,000) | H9c2 cardiomyocytes, H2O2 injury protection, ATPLite, 2 h;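 active = compounds giving at least 50% protection of heart cells from peroxide-induced death in the single-dose screen, raw or plate-pattern-corrected value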;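 note: 0% = DMSO wells with peroxide and 100% = DMSO wells without peroxide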
Gli-Sufu block – blocks Gli-Sufu signaling in a luciferase reporter; actives 0.74% (n = 340,000); Sufu-KO-LIGHT fibroblasts, Gli luciferase reporter luminescence; AID 588413; inhibition, % at 5 µM;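 active = inhibition above about 55%, limit read from the data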;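 note: 0% = DMSO-treated cells and 100% = wells with medium but no cells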
TAG inh – triacylglycerol accumulation inhibition. actives 0.66% (n = 230,000). inhibition, % at 12.5 µM. H9c2 cells, Nile Red lipid (TAG) fluorescence; cells loaded with 200 µM oleic acid;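 active = pattern-corrected inhibition of lipid staining of at least 50% with the nuclear-stain viability signal not falling by more than 50%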;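 note: 0% = DMSO wells and 100% = triacsin C control wells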
697 NFkB inh – lowers PMA/ionomycin-induced NF-kB signal in 697 B cells; 697 B-cell NF-kB luciferase reporter, 16 h; inhibition, % at 4 µM; actives 0.33% (n = 330,000); AID 435022; in the data active = inhibition above about 35%
Jurkat NFkB inh – lowers PMA/ionomycin-induced NF-kB signal in Jurkat cells; PMA/ionomycin-induced NF-kB luciferase reporter, luminescence; inhibition, % at 4 µM; actives 0.53% (n = 330,000); AID 435003; in the data active = inhibition above about 50%
NR2F2 inh – blocks human COUP-TFII nuclear receptor; HEK293T NGFI-A luciferase reporter, luminescence; inhibition, % at 8.6 µM; actives 0.7% (n = 370,000); AID 686940;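 active = inhibition above a per-plate cutoff, mean inhibition of test wells between control levels plus 3 SD, cut at about 38% in these data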;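 note: cells cotransfected with COUP-TFII expression vector driving the NGFI-A reporter; 0% = median of COUP-TF2 test wells and 100% = reporter-only cells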
Target sequence (P24468 whole entry, looked up): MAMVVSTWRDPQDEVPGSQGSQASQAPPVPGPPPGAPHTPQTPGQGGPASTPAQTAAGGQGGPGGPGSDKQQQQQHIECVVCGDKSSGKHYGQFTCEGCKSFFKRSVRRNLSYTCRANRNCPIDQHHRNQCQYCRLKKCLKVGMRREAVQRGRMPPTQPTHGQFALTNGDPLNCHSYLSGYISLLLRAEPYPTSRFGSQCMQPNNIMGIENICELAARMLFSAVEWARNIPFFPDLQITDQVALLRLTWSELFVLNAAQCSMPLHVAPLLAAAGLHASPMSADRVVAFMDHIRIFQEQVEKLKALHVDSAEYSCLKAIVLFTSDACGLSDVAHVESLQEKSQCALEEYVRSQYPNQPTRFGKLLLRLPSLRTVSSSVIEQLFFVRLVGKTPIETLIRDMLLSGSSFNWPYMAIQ
697 NFkB conf – lowers PMA/ionomycin-induced NF-kB signal in 697 B cells | 697 B-cell NF-kB luciferase, 16 h | shares compounds with 697 NFkB inh | inhibition, % at 4 µM | actives 35% (n = 2,000) | AID 449746; in the data active = inhibition mostly above about 28%, no sharp cut-off; inactive = mostly below about 22%
Active calls of the source: *; i = inactive; nt = no result given. Rows were chosen to be rich in hits. Some 2.6% of all compounds tested hit in one or more screens of this group.

SMILES | Cardio protect | Gli-Sufu block | TAG inh | 697 NFkB inh | Jurkat NFkB inh | NR2F2 inh | 697 NFkB conf
COC(=O)[C@]12C[C@H](CC(=O)N3CCN(C(=O)c4ccco4)CC3)C(=O)N(Cc3ccccc3)C1=C[C@H](C1CCCC1)O[C@@H]2C | nt | nt | nt | nt | nt | 14 | nt
O=C1CCC2(CCC(c3ccccc3)CC2)N1CCCO (stereo not drawn) | nt | nt | nt | nt | nt | -15 | nt
Cc1nnc2sc(SCc3ccc(Br)cc3)nn2c1=O | 8 | -6 | 0 | 37* | -5 | 13 | 13
CCc1c(C)sc(NC(=O)C2CC2c2ccccc2)c1C(N)=O (stereo not drawn) | -1 | -4 | nt | -488 | -78 | -37 | -269
COC(=O)[C@]12C[C@H](CC(=O)NCC3CCCCC3)C(=O)N(Cc3cccc4ccccc34)C1=C[C@H](C1CCCC1)O[C@@H]2C | nt | nt | nt | nt | nt | 1 | nt
Cc1ccccc1N1CC(=O)Nc2c(oc3nc(-c4ccccc4)cc(C)c23)C1=O | 18 | 7 | 12 | 38* | -1 | 0 | -3
Cc1nnc(NCc2n[nH]c(=O)c3ccccc23)c2ccccc12 | -11 | 6 | nt | 16 | -3 | -16 | nt
CC(C)C(=O)N[C@H]1[C@H](O)CCC[C@@]12C(=O)N(Cc1ccccc1)c1ccccc12 | nt | nt | nt | nt | nt | -2 | nt
O=C(NC1CCCCN(Cc2cccc(F)c2)C1=O)c1cccc(C(F)(F)F)c1 (stereo not drawn) | nt | nt | nt | nt | nt | -3 | nt
COc1ccc(C(=O)N=c2nc3ccccn3s2)cc1 | -23 | -56 | -1 | -389 | -83 | -39 | -282
CC1(C)Cc2c(sc(NC(=O)Cc3ccccc3)c2C#N)CO1 | 10 | 10 | -11 | 41* | 19 | 15 | 23
C=CC[C@@]1(c2ccc(Br)cc2OC)Oc2ccccc2-c2nccnc21 | nt | nt | nt | nt | nt | 2 | nt
CCOC(=O)/C(C#N)=C\c1cc(C)n(-c2ccccc2)c1C | -14 | 2 | 11 | -286 | -126 | 29 | -106
COC(CNC(=O)c1ccc(CS(=O)(=O)c2ccccc2)o1)OC | 2 | 27 | nt | -1 | -5 | 14 | nt
CSc1ccc(/C=N/Nc2ccc(Cl)c(C(=O)O)c2)cc1 | -5 | -197 | -3 | -370 | -114 | -48 | -26
COc1cccc(OC)c1C(=O)Nc1sc2c(c1C(N)=O)CCN(Cc1ccccc1)C2 | -4 | 10 | -14 | -6 | 4 | -1 | nt
Cc1ccc2nc3sc(C(=O)NCc4ccco4)c(N)c3cc2c1 | -11 | 9 | nt | -90 | -13 | -30 | nt
Cc1c(CCC(=O)N[C@@H](C)C(=O)O)c(=O)oc2c(C)c3oc4c(c3cc12)CCCC4 | -2 | 4 | nt | 26 | 14 | 18 | nt
O=C(CCc1ccccc1)N[C@H]1[C@@H](OC(=O)C2CC2)CCC[C@@]12C(=O)N(Cc1ccccc1)c1ccccc12 | nt | nt | nt | nt | nt | 8 | nt
CCCn1nc(Oc2nc(NCC)nc(NC(C)C)n2)ccc1=O | -8 | 21 | 18 | 62* | 11 | -47 | 26
COc1ccc(NC(=O)Nc2nc(C(N)C3CCCCC3)cs2)cc1 (stereo not drawn) | 1 | nt | 42 | nt | nt | 8 | nt
OCCN(CCO)CC(O)COc1ccc(Br)cc1 (stereo not drawn) | 8 | 2 | 17 | 12 | 0 | -26 | nt
CCCCNc1nc(N)nc(-c2cc(Cl)ccc2O)n1 | -18 | -95 | nt | -290 | -135 | -27 | -233
CN=C1S/C(=C/c2cc(C)n(Cc3ccccc3)c2C)C(=O)N1C | nt | nt | nt | nt | nt | -33 | nt
Cc1ccc(Nc2nc(N)nc(-c3oc4ccccc4c3C)n2)cc1 | -4 | 12 | 58* | -480 | 37 | nt | i
SMILES | Cardio protect | Gli-Sufu block | TAG inh | 697 NFkB inh | Jurkat NFkB inh | NR2F2 inh | 697 NFkB conf
COc1ccc(-c2cc(=O)oc3cc(OC(C)C(=O)O)ccc23)cc1 (stereo not drawn) | 6 | 4 | -8 | 12 | 8 | 8 | nt
O=C(Oc1cccc(/C=N/Nc2nc(Nc3ccccc3)nc(N3CCOCC3)n2)c1)c1ccco1 | 39 | 19 | 132 | 43* | -76 | -35 | 49*
c1ccc(-c2cc(-c3nnc4sc(Cc5cccs5)nn34)[nH]n2)cc1 | nt | nt | nt | nt | nt | -16 | nt
NC(=O)NN=C1CCC(O)CC1CC(=O)O (stereo not drawn) | nt | nt | nt | nt | nt | -14 | nt
Cc1cccc(-n2c(O)c(C=Nc3ccccc3-c3n[nH]c(=S)[nH]c3=O)c3ccccc3c2=O)n1 | 8 | 14 | 6 | 38* | 6 | -13 | -21
O=C(Oc1ccnc2cc(Cl)ccc12)N1CCCCCC1 | -17 | -23 | -12 | 38* | 15 | 10 | 14
Cc1cccc2cc(/C=N/Nc3ccc(C(=O)O)cc3)c(Cl)nc12 | -6 | -134 | 21 | -309 | -76 | -52 | -247
O=C(/C=C/Nc1ccc(Nc2ccccc2)cc1)c1cccs1 | -1 | -54 | -13 | nt | nt | -22 | nt
Cc1ccc(NC(=O)Cc2ccc(Cl)c(Cl)c2)cc1S(=O)(=O)N(C)C | -10 | 19 | nt | -19 | 13 | -6 | nt
Cc1ccc2c(c1)-c1c(cnn1CC(=O)NCCc1ccccc1F)CO2 | nt | nt | nt | nt | nt | 8 | nt
Cc1cc(=O)oc2cc(OCCc3ccccc3)ccc12 | 1 | -52 | nt | -297 | -78 | -35 | -263
CC(C)[C@@H](CO)N1Cc2nnn(Cc3ccccc3)c2-c2ccccc2S1(=O)=O | nt | nt | nt | nt | nt | 0 | nt
CC1(C)OC(=O)C2=C(CC(CCc3ccccc3)OC2c2cccc(C(F)(F)F)c2)O1 (stereo not drawn) | nt | nt | nt | nt | nt | 4 | nt
Cc1oc(-c2ccc(-c3ccccc3)cc2)nc1CN1CCN(CC(=O)N(C)C)CC1 | 9 | -79 | 2 | -267 | -15 | -48 | -263
C(=NNc1ccc2ccccc2n1)c1ccccn1 | -15 | nt | nt | nt | nt | -45 | nt
CCc1nc2ccc(C(=O)Nc3cccc(NS(C)(=O)=O)c3)cn2c1N(C)C(=O)Cc1ccccc1 | 7 | nt | -5 | nt | nt | 16 | nt
Cc1cc(C2=NNC(=NC3CCCCC3)SC2)c(C)n1-c1c(C)n(C)n(-c2ccccc2)c1=O | 5 | 0 | nt | -2 | -10 | 18 | nt
COC(=O)C1CN(Cc2ccc(C)cc2)CCS(=O)(=O)N1Cc1cn(Cc2ccccc2)nn1 (stereo not drawn) | nt | nt | nt | nt | nt | -14 | nt
Cc1nnc2ccc(-c3ccc(NC(=O)Cc4cccs4)cc3)nn12 | 13 | 11 | 36 | 36* | 1 | -45 | 22
O=C(O)c1cc(N/N=C/c2ccc(-c3ccccc3)cc2)ccc1Cl | 1 | -130 | nt | nt | nt | -66 | nt
CSc1cccc(NC(=S)NN/C(=N/S(=O)(=O)c2ccccc2)N2CCCC2)c1 | nt | nt | nt | nt | nt | 2 | nt
O=C(NNC(=O)C12CC3CC(CC(Br)(C3)C1)C2)c1ccccc1F | 2 | 12 | -25 | 44* | 3 | -30 | 43*
COc1ccc(NS(=O)(=O)c2cc(NC(=O)c3nn(C)c(=O)c4ccccc34)ccc2OC)cc1 | -1 | -1 | -4 | 37* | 3 | -13 | 22
CCN1CCCCC(NC(=O)COCc2ccccc2)C1=O (stereo not drawn) | nt | nt | nt | nt | nt | -8 | nt
COc1cc(-c2nnc(SCC(=O)c3ccc(C)cc3)o2)cc(OC)c1OC | 14 | 9 | nt | -21 | -4 | -5 | nt

Compound activity from PubChem.
